53 molecules from ChEMBL document CHEMBL4513216, “Probing the Open Global Health Chemical Diversity Library for Multistage-Active Starting Points for Next-Generation Antimalarials” (ACS Infect Dis, 2020) can be followed below.

The campaign covered roughly 68,000 compounds. About 2,700 (4%) showed an effect of 50% or more. Shown is part of a subset that was picked to be rich in strong results.

This test deals with Plasmodium berghei. Put plainly: Screen against P. berghei liver stage (PbLuc), transformed with Luciferase, at 2uM. The class given is functional, HepG2. To be noted: tested at 2 uM.
With `CCOC(=O)N1CCC(NC(=O)c2cccc(C3CCCNC3)c2)CC1` (stereo not drawn), the INHIBITION was found to be 35.15%.

For the molecule `CC(NC(=O)NCc1cccnc1N(C)C)c1cccs1` (stereo not drawn), the INHIBITION was determined as 51.31%.

As to `Cc1cc(C)n(C2CN(CC(O)c3ccc(C(F)(F)F)cc3)C2)n1` (stereo not drawn), the INHIBITION was found to be 56.02%.

As to `COCc1n[nH]c2c1CN(Cc1cccs1)C2`, the INHIBITION was determined as 56.21%.

On to `O=C(c1ccco1)N1CCC[C@]2(C[C@H](Oc3ncccc3F)CO2)C1`, for which the INHIBITION was -9.69%.

As to `Cc1noc(-c2ccnc(Oc3ccc(CN4CCCC4)cc3C)c2)n1`, the INHIBITION is 27.72%.

Take `Cc1nnc(CN2CCOC(c3ccc(Cl)c(Cl)c3)C2)o1` (stereo not drawn): the INHIBITION is reported as 38.67%.

In the case of `Cc1ccc2c(n1)N(C)CCN(Cc1ccco1)C2`, the INHIBITION is 29.89%.

In the case of `CCc1ncc(C(=O)N2CCCC2Cn2cccn2)s1` (stereo not drawn), the INHIBITION is reported as 17.31%.

`CCN(CC)C1CCN(C(=O)c2cc(-n3cccn3)ccc2Cl)CC1`: the INHIBITION came to -16.01%.

For `Cc1nnc2n1CCN(CCOc1cccc(C#N)c1)C2`, the INHIBITION is given as 33.82%.

For `Clc1ccc(C2(CNC3=NCCN3)CCCC2)cc1`, the INHIBITION is given as 6.85%.

For `COc1cccn(CC(=O)N(C)Cc2ccoc2)c1=O`, the INHIBITION was -33.11%.

In the case of `Cc1nccc(N2CCCC(C)(C(=O)NC3CCCC3)C2)n1` (stereo not drawn), the INHIBITION was 1.42%.

With `COc1cccc(OCCc2cncc(C(N)=O)c2)c1`, the INHIBITION is given as -18.52%.

As for `Cc1ncsc1CNC(=O)N1CCN(Cc2ccccc2)C[C@H]1C`, the INHIBITION is reported as 37.41%.

In the case of `CC(C)NC(=O)CCNC(=O)c1cc(F)ccc1NS(C)(=O)=O`, the INHIBITION was -84.03%.

As to `COc1ccc(C[C@H]2CNCC[C@@H]2OC)cc1`, the INHIBITION is listed as 18.65%.

In the case of `Cc1nnc2n1CCN(C(=O)c1cnc3c(cnn3CC(C)C)c1)C2`, the INHIBITION came out at 56.89%.

`COCCN1C[C@@H]2CN(Cc3cccc(C)n3)C[C@@H]2C1=O`: the INHIBITION is 39.92%.

`COc1cccc(OC2CN(C(=O)C3CCCN(C(=O)N(C)C)C3)C2)c1` (stereo not drawn): the INHIBITION is given as 52.6%.

For the molecule `CC(=O)N[C@H]1CCN(C(=O)c2cc(Cn3cnc4ccccc43)[nH]n2)C1`, the INHIBITION was 60.71%.

With `Cn1cc(C(=O)CC2CCCN2C(=O)c2ccc(Cl)cn2)cn1` (stereo not drawn), the INHIBITION came out at 24.55%.

For the molecule `N#Cc1ccc(N2CCN(c3cnccn3)CC2)c(C(F)(F)F)c1`, the INHIBITION was found to be -22.24%.

Turning to `CC(C)C(NC(=O)Cn1ccc(=O)n(C)c1=O)c1ccc(F)cc1` (stereo not drawn), the INHIBITION is recorded as -56.99%.

With `COC(=O)c1ccc(NCc2csc(C)n2)cc1Cl`, the INHIBITION is -37.11%.

For the molecule `Cc1ccc(CNC(C)c2cc(F)ccc2N2CCN(C)CC2)o1` (stereo not drawn), the INHIBITION is 60.84%.

As for `CCOc1cc(C)nc(N2CCN(C(=O)c3cn[nH]c3CC)CC2)n1`, the INHIBITION is on record as 38.76%.

Regarding `O=C(C1CCCCO1)N1CCc2ncnc(NCc3ccon3)c2CC1` (stereo not drawn), the INHIBITION worked out at 59.58%.

Take `COc1cccc(CCNCc2c(C)nn(C)c2N(C)C)c1`: the INHIBITION is listed as 67.59%.

For the molecule `CC(C)CC(=O)NCC(O)c1c(F)cccc1F` (stereo not drawn), the INHIBITION is recorded as 14.96%.

Regarding `COCCN1CCC(CNC(=O)C2(c3cccc(C)c3)CC2)C1` (stereo not drawn), the INHIBITION is 43.79%.

On to `O=c1c2cccc(F)c2ncn1CCN1CCOCC1`, for which the INHIBITION is 25.37%.

Take `CCN(CC)c1nc(Nc2cccc(C(C)O)c2)nc2ccccc12` (stereo not drawn): the INHIBITION amounted to 6.9%.

As for `CNC(=O)C1CCN(Cc2nc(-c3ccc(SC)cc3)oc2C)C1` (stereo not drawn), the INHIBITION was 13.94%.

With `CCOc1ccc2[nH]c3c(N(C)CC4OCCO4)ncnc3c2c1`, the INHIBITION is 38.64%.

With `CN(C)c1cc(C2CCCN(S(=O)(=O)c3cn(C)cn3)C2)ccn1` (stereo not drawn), the INHIBITION was 36.15%.

`Cc1nc(C)n(CC2CN(S(C)(=O)=O)Cc3nccn3C2)n1` (stereo not drawn): the INHIBITION worked out at 26.66%.

Regarding `Cc1nc(CN)cc(N2CCC(O)(c3ccc(Cl)cc3)CC2)n1`, the INHIBITION is on record as 59.94%.

For the molecule `COCCNC(=O)N1CC(Cc2ccccc2F)C1`, the INHIBITION is -41.64%.

On to `Cc1cc(NCCNS(=O)(=O)c2cccc(Cl)c2)nc(C)n1`, for which the INHIBITION is listed as -42.54%.

Take `COc1ccc(CC(=O)N2CCCCC2Cn2cccn2)cc1OC` (stereo not drawn): the INHIBITION is -40.17%.

Regarding `OC(CNc1ccc(Cl)cn1)CN1CCOCC1` (stereo not drawn), the INHIBITION is on record as 12.58%.

Take `Cc1cc(C(=O)N2CCC3(C2)CN(c2ccsc2)C(=O)CN3C)[nH]n1` (stereo not drawn): the INHIBITION was 13.04%.

As to `CN(C)CCOCC1CN(Cc2cccc(F)c2)Cc2nccn2C1` (stereo not drawn), the INHIBITION is -0.23%.

Take `CCc1c(C(=O)O)nnn1-c1ccc(C)cc1C`: the INHIBITION is -54.75%.

For `COc1c(CNC2CCCOc3ccccc32)c(C)nn1C` (stereo not drawn), the INHIBITION stood at -18.88%.

As for `Cc1[nH]c2ccc(C(=O)N3C[C@@H](O)[C@H](N4CCOCC4)C3)cc2c1C`, the INHIBITION was 21.97%.

On to `Cc1cc(C(F)(F)F)nn1C(C)C(=O)NN1CCN(C)CC1` (stereo not drawn), for which the INHIBITION is on record as 32.88%.

With `Cc1cccc(C(=O)NCc2ccnc(N(C)C)c2)n1`, the INHIBITION turned out to be -11.1%.

Consider `O=C(c1nc2sccn2c1-c1ncc[nH]1)N1CCCCC1`, for which the INHIBITION is -1.65%.

As to `Cc1cc(C)c(OCC(=O)NS(=O)(=O)c2c(C)noc2C)c(C)c1`, the INHIBITION is 5.72%.

`O=C1Nc2ccccc2CNC12CCN(CC1CCCC1)CC2`: the INHIBITION is -7.08%.
